Measurements taken from PubChem BioAssay (EPA / NIEHS).
Activity calls are given as the source filed them. The calls were made as follows: active = hit-call score of the fitted dose curve at least 0.9, where 1 is the maximum; inactive = score below 0.9.

Key:
[1] = ATG_GLI_CIS: Attagene CIS-FACTORIAL HepG2 Assay for human Zinc Finger Protein GLI1 (AID 2282945); details: HepG2, Attagene cis-factorial reporter mRNA, GLI element; actives raise or lower the signal
Procedure, shortened: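 HepG2 cells transiently transfected with cis-promoter multiplexed reporter units report endogenous transcription factor activity. After 24 h chemical exposure, reporter mRNA was quantified by RT-PCR, 6-FAM labelling, HpaI digestion and capillary electrophoresis, with bidirectional fitting against DMSO.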

[2] = ATG_GRE_CIS: Attagene CIS-FACTORIAL HepG2 Assay for human Glucocorticoid Response Elements (GRE) (AID 2282947); details: HepG2 GRE cis-reporter, Attagene multiplex mRNA; actives raise or lower the signal
Procedure, shortened: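 Cells (HepG2) bearing transfected cis-promoter reporter transcription units were treated with chemical for 24 hours. Reporter mRNA was measured via RT-PCR with capillary electrophoresis, and activity was fitted in both directions relative to DMSO.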

[3] = ATG_ISRE_CIS: Attagene CIS-FACTORIAL HepG2 Assay for human Interferon Regulatory Factor 1 (IRF1) binding to an Interferon-Stimulated Response Element (ISRE) (AID 2282948); details: HepG2 ISRE cis-reporter (Attagene), mRNA transcription readout; actives raise or lower the signal
Procedure, shortened: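 Multiplexed mRNA reporter readout in human liver HepG2 cells: cis-element-driven reporters transfected, compound added for 24 h, transcripts amplified, fluorescently labelled and sized by capillary electrophoresis; curve fitting bidirectional against DMSO.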

[4] = ATG_M_32_CIS: Attagene CIS-FACTORIAL HepG2 Assay for M32 Transcription Factor (Internal Marker) (AID 2282949); details: HepG2 Attagene cis-factorial M32 reporter, mRNA; actives raise or lower the signal;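 also: background control marker of the multiplexed CIS panel rather than a real target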
Procedure, shortened: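 HepG2 transfectants (cis-regulated reporter transcription units) dosed 24 h. Reporter mRNA by RT-PCR plus CE, analysed as gain or loss relative to DMSO.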

[5] = ATG_M_06_CIS: Attagene CIS-FACTORIAL HepG2 Assay for M06 Transcription Factor (Internal Marker) (AID 2282950); details: HepG2 Attagene CIS-FACTORIAL M06 internal marker reporter; actives raise or lower the signal
Procedure, shortened: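 HepG2 cells transiently transfected with cis-regulated multiple reporter transcription units were exposed to chemical for 24 h; reporter mRNA was quantified by RT-PCR, 6-FAM primer labelling, HpaI digestion and capillary electrophoresis, fitted bidirectionally against DMSO.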

[6] = biological target: Hypoxia-inducible factor 1-alpha (Homo sapiens) (UniProt Q16665); assay: ATG_HIF1a_CIS: Attagene CIS-FACTORIAL HepG2 Assay for human Hypoxia Inducible Factor 1 (HIF1A) (AID 2282951); details: HepG2 Attagene cis-factorial HIF1a reporter transcription; actives raise or lower the signal
Hypoxia-inducible factor 1-alpha (Homo sapiens), sequence (Q16665 whole entry, looked up): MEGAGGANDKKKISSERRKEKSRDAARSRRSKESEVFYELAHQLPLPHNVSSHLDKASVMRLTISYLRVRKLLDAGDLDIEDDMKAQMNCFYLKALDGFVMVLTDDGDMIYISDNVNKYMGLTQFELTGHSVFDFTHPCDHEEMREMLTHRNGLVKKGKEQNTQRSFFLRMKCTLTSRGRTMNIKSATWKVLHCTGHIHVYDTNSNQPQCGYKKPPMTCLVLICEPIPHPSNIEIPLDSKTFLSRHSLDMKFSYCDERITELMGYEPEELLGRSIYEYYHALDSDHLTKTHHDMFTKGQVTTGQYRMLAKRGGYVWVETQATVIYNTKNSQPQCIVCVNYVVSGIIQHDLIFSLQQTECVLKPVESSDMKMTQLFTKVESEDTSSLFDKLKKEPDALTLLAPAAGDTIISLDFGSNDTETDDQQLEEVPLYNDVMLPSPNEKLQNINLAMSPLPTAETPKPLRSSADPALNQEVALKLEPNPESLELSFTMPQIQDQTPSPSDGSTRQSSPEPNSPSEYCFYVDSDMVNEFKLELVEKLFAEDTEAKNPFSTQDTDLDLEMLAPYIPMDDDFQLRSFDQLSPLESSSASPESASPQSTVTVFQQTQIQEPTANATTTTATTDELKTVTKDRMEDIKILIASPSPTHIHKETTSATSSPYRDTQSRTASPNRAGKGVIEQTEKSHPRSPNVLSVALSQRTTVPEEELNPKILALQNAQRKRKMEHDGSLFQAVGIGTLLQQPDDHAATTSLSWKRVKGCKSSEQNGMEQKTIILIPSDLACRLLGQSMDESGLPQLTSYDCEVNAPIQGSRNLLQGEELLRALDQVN
Procedure, shortened: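 Endogenous-TF cis reporter readout, human HepG2 cells, 24 h incubation; mRNA detected via RT-PCR and capillary electrophoresis fluorescence; DMSO-normalised bidirectional fitting.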

[7] = biological target: Hepatocyte nuclear factor 6 (Homo sapiens) (UniProt Q9UBC0); assay: ATG_HNF6_CIS: Attagene CIS-FACTORIAL HepG2 Assay for human Hepatocyte Nuclear Factor 6 (HNF6) (AID 2282952); details: HepG2 Attagene cis-factorial HNF6 reporter transcription; actives raise or lower the signal
Hepatocyte nuclear factor 6 (Homo sapiens), sequence (Q9UBC0 whole entry, looked up): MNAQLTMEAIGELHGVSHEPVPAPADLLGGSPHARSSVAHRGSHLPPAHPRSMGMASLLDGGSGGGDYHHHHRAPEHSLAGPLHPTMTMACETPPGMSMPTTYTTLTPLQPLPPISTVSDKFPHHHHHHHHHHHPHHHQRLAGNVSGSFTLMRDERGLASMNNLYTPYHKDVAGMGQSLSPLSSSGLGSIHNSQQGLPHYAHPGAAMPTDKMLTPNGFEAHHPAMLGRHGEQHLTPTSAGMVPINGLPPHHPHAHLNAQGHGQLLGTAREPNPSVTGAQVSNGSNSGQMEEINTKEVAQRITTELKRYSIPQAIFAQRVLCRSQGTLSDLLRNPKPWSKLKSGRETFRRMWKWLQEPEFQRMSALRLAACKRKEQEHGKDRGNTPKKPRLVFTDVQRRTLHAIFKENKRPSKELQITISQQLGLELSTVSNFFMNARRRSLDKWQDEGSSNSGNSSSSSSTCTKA
Procedure, shortened: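 Endogenous factor activity read in transiently transfected HepG2 via promoter-regulated reporter transcripts. RNA harvested 24 h post-dosing, reverse-transcribed, PCR-amplified, FAM-labelled, HpaI-digested and resolved by capillary electrophoresis; fitted in both directions against DMSO.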

[8] = biological target: Heat shock factor protein 1 (Homo sapiens) (UniProt Q00613); assay: ATG_HSE_CIS: Attagene CIS-FACTORIAL HepG2 Assay for human Heat Shock Transcription Factor 1 (HSE) (AID 2282953); details: HepG2 HSE cis-reporter, Attagene RNA transcription; actives raise or lower the signal
Heat shock factor protein 1 (Homo sapiens), sequence (Q00613 whole entry, looked up): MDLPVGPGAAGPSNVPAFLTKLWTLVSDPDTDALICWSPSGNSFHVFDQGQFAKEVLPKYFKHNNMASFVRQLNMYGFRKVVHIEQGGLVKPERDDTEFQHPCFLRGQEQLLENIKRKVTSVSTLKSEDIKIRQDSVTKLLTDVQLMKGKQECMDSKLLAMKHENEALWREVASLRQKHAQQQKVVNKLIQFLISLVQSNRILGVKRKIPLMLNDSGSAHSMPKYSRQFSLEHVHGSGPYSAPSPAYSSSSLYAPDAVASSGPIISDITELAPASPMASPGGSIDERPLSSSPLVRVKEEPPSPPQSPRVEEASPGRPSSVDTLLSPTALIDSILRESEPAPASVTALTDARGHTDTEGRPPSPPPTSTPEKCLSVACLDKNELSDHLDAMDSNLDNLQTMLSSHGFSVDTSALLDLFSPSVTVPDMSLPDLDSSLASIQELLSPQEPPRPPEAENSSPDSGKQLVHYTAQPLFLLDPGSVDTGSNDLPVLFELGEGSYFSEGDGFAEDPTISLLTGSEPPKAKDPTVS
Procedure, shortened: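 HepG2 cells transiently transfected with multiple reporter transcription units under cis-regulatory promoter control, measuring endogenous transcription factor activity. After 24 h chemical exposure, reporter mRNA quantified by RT-PCR, fluorescent labelling, HpaI digestion and capillary electrophoresis; bidirectional fit versus DMSO.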

[9] = ATG_MRE_CIS: Attagene CIS-FACTORIAL HepG2 Assay for human Metal Responsive Element (MRE) (AID 2282954); details: HepG2 MRE cis-reporter transcription, Attagene multiplex; actives raise or lower the signal
Procedure, shortened: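 Cells were transfected with cis-promoter reporter transcription units, then dosed for 24 h. RNA was reverse-transcribed, amplified, fluorescently labelled and resolved by capillary electrophoresis, and activity was fitted in both directions relative to DMSO.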

[10] = ATG_PBREM_CIS: Attagene CIS-FACTORIAL HepG2 Assay for human Phenobarbital-responsive Enhancer Module (PBREM) (AID 2282955); details: HepG2 PBREM cis-reporter, Attagene multiplexed transcription; actives raise or lower the signal
Procedure, shortened: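 Readout: reporter mRNA, fluorescent RT-PCR fragments separated by capillary electrophoresis. System: HepG2 transiently transfected with cis-regulated reporter units. Exposure: 24 h. Analysis: bidirectional, DMSO baseline.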

[11] = biological target: Paired box protein Pax-6 (Homo sapiens) (UniProt P26367); assay: ATG_Pax6_CIS: Attagene CIS-FACTORIAL HepG2 Assay for human Paired Box 6 (PAX6) (AID 2282956); details: HepG2 CIS-FACTORIAL PAX6 reporter transcription, RNA readout; actives raise or lower the signal
Paired box protein Pax-6 (Homo sapiens), sequence (P26367 whole entry, looked up): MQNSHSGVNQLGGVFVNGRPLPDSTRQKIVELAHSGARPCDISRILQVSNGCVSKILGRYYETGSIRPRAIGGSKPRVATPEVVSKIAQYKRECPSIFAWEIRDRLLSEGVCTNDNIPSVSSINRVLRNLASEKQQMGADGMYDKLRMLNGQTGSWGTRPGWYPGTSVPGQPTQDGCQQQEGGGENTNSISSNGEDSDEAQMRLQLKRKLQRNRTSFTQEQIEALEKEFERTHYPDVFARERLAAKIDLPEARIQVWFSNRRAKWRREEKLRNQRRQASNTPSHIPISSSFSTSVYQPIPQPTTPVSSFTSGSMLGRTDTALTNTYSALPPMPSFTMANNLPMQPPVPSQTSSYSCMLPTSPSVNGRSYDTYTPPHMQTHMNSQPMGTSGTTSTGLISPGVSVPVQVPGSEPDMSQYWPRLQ
Procedure, shortened: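 Fluorescent RT-PCR products separated by capillary electrophoresis report PAX6-linked promoter mRNA in HepG2 cells 24 h post-dose. Curves fitted bidirectionally, DMSO as negative control.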

[12] = ATG_PXRE_CIS: Attagene CIS-FACTORIAL HepG2 Assay for human Pregnane X Receptor Element (PXRE) (AID 2282957); details: HepG2 Attagene CIS-FACTORIAL PXRE reporter, mRNA; actives raise or lower the signal
Procedure, shortened: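 Reporter transcripts under endogenous PXR-responsive cis-regulation quantified from total RNA of transfected HepG2 cells 24 h post-dosing, via RT-PCR with fluorescent primer extension and capillary electrophoresis. Gain or loss of signal fitted against DMSO baseline.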

[13] = ATG_RORE_CIS: Attagene CIS-FACTORIAL HepG2 Assay for human RAR-related Orphan Receptor Element (RORE) (AID 2282959); details: HepG2 Attagene cis-factorial RORE reporter, mRNA; actives raise or lower the signal
Procedure, shortened: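 Measured here: transcript induction of a cis-regulated reporter in HepG2 cells transiently transfected via FuGene 6. After 24 h, RNA was processed by RT-PCR and fluorescent capillary electrophoresis; DMSO defined baseline activity.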

[14] = ATG_Sox_CIS: Attagene CIS-FACTORIAL HepG2 Assay for human SRY-box transcription factor (SOX) (AID 2282960); details: HepG2 Attagene cis-factorial SOX reporter, mRNA; actives raise or lower the signal
Procedure, shortened: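 Using transiently transfected HepG2 cells, reporter transcription driven by cis elements was assessed 24 h after dosing. Signal was fluorescence of capillary-separated RT-PCR products, with DMSO defining baseline activity.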

[15] = biological target: Transcription factor Sp1 (Homo sapiens) (UniProt P08047); assay: ATG_Sp1_CIS: Attagene CIS-FACTORIAL HepG2 Assay for human Specificity Protein 1 (Sp1) (AID 2282961); details: HepG2 Sp1 cis-reporter transcription, actives raise or lower the signal
Transcription factor Sp1 (Homo sapiens), sequence (P08047 whole entry, looked up): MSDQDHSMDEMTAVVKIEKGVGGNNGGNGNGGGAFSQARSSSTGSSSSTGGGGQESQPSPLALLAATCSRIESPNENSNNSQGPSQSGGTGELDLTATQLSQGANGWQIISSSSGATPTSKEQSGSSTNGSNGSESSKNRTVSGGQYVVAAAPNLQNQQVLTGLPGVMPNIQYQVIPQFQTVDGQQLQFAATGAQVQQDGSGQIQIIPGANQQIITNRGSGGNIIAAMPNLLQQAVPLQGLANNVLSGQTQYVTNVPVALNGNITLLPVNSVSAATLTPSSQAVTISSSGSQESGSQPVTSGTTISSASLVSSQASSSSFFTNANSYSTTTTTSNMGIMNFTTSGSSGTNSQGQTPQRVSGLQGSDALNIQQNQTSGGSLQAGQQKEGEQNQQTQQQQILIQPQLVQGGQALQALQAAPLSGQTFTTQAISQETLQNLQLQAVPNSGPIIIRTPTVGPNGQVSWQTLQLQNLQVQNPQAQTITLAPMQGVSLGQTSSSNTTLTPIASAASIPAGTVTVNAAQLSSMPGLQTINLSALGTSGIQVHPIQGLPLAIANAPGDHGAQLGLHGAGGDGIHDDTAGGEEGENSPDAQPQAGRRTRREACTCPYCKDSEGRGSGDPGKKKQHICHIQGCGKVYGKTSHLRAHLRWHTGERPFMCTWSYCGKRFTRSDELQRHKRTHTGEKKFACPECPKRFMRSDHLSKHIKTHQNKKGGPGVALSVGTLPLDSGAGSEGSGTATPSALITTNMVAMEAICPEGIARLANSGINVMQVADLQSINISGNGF
Procedure, shortened: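 After transient transfection of HepG2 cells with cis-promoter reporter units and 24 h chemical treatment, reporter transcripts were quantified by RT-PCR and capillary electrophoresis fluorescence. Gain- and loss-of-signal fitted against DMSO.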

[16] = ATG_SREBP_CIS: Attagene CIS-FACTORIAL HepG2 Assay for human Sterol Regulatory Element Binding (SREBP) (AID 2282962); details: HepG2 Attagene cis-factorial SREBP reporter, mRNA; actives raise or lower the signal
Procedure, shortened: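 Endogenous factor activity is measured in HepG2 through multiplexed reporter units under cis-element control. Following a 24 h incubation, reporter transcripts are reverse-transcribed, PCR-amplified and sized by capillary electrophoresis; activity is fitted in both directions relative to DMSO.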

[17] = biological target: Signal transducer and activator of transcription 3 (Homo sapiens) (UniProt P40763); assay: ATG_STAT3_CIS: Attagene CIS-FACTORIAL HepG2 Assay for human Signal Transducer and Activator of Transcription 3 (STAT3) (AID 2282963); details: HepG2, Attagene cis-factorial STAT3 reporter transcription; actives raise or lower the signal
Signal transducer and activator of transcription 3 (Homo sapiens), sequence (P40763 whole entry, looked up): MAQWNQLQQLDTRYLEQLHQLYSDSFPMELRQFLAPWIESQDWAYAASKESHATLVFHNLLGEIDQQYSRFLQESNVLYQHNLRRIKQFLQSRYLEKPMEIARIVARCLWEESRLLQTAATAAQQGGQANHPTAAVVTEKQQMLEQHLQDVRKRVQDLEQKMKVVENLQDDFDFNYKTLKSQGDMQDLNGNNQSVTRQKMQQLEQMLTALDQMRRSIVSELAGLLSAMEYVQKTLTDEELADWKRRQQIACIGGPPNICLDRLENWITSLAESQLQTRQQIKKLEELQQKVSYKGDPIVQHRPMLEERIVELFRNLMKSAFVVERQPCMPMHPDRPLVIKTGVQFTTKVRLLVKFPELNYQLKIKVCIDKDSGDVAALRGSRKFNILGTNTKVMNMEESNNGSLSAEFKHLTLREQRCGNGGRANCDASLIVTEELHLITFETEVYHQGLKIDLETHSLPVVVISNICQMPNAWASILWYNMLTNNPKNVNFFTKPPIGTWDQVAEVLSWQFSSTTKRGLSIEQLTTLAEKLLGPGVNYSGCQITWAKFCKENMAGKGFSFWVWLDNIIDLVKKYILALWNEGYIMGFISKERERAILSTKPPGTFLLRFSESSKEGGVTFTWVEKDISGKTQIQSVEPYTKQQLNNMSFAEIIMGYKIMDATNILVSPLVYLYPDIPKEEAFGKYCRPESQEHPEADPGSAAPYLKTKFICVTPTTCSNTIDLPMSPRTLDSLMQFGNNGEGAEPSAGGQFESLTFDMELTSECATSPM
Procedure, shortened: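 HepG2, MRTU-transfected, 24 h dosing. RNA → RT → PCR → FAM label → HpaI → CE. Bidirectional fit vs DMSO.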

[18] = ATG_TA_CIS: Attagene CIS-FACTORIAL HepG2 Assay for human TA Basal Promoter (AID 2282964); details: HepG2 Attagene CIS-factorial TA basal promoter reporter; actives raise or lower the signal
Procedure, shortened: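 HepG2 cells transiently transfected with multiplexed cis-promoter reporter units, dosed 24 h. Reporter mRNA measured by RT-PCR, 6-FAM labelling, HpaI digestion and capillary electrophoresis; bidirectional fit versus DMSO baseline, serving as background control.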

[19] = biological target: Bile acid receptor (Homo sapiens) (UniProt Q96RI1); assay: ATG_IR1_CIS: Attagene CIS-FACTORIAL HepG2 Assay for human Nuclear Receptor Subfamily 1 Group H Member 4 (NR1H4), IR1 submotif (AID 2282946); details: IR1 reporter transcription, actives raise or lower the signal
Bile acid receptor (Homo sapiens), sequence (Q96RI1 whole entry, looked up): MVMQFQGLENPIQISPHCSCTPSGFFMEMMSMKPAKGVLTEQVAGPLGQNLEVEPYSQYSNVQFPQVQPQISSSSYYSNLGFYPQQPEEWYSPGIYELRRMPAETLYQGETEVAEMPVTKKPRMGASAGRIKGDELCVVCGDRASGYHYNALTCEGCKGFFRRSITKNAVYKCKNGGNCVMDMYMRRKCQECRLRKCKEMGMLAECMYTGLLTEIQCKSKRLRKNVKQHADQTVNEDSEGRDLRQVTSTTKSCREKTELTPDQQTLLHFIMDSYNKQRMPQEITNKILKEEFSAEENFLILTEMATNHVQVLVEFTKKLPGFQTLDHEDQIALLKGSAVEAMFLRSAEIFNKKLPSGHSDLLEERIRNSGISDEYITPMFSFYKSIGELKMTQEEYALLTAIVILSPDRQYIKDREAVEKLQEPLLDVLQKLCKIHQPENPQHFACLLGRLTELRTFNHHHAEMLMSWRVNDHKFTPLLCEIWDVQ
Procedure, shortened: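 Readout: reporter transcript levels by RT-PCR with fluorescent capillary electrophoresis, from HepG2 cells transiently transfected with multiplexed cis-regulated reporters and dosed 24 h. Gain- or loss-of-signal fitted versus DMSO negative control.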

[20] = ATG_PPRE_CIS: Attagene CIS-FACTORIAL HepG2 Assay for human Peroxisome Proliferator-activated Response Element (PPRE) (AID 2282958); details: HepG2 PPRE cis-element reporter, Attagene transcription factor profiling; actives raise or lower the signal
Procedure, shortened: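 After human HepG2 hepatoma cells were transiently transfected with cis-promoter reporter constructs, they were exposed to test chemicals for 24 hours. Reporter RNA was then reverse-transcribed, PCR-amplified, FAM-labeled, HpaI-digested and quantified by capillary electrophoresis.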

## O=C(O)c1cccc(C[C@@H]2COc3ccc(OCc4nc5cc(F)ccc5s4)cc3[C@@H]2O)c1
[1]
  outcome: inactive
[2]
  outcome: inactive
[3]
  AC50: 163 µM (active)
[4]
  outcome: inactive
[5]
  outcome: inactive
[6]
  outcome: inactive
[7]
  outcome: inactive
[8]
  AC50: 168 µM (active)
[9]
  AC50: 154 µM (active)
[10]
  outcome: inactive
[11]
  AC50: 135 µM (active)
[12]
  outcome: inactive
[13]
  outcome: inactive
[14]
  outcome: inactive
[15]
  outcome: inactive
[16]
  outcome: inactive
[17]
  outcome: inactive
[18]
  outcome: inactive

## O=C(O)c1ccc2c(c1)nc(C(=O)NC1CCN(C3CC3)CC1)n2Cc1cc(-c2ccc(Cl)s2)on1
[1]
  outcome: inactive
[19]
  outcome: inactive
[3]
  outcome: inactive
[4]
  outcome: inactive
[5]
  outcome: inactive
[6]
  outcome: inactive
[8]
  outcome: inactive
[9]
  outcome: inactive
[10]
  outcome: inactive
[11]
  outcome: inactive
[12]
  outcome: inactive
[20]
  AC50: 0.149 µM (active)
[13]
  outcome: inactive
[14]
  outcome: inactive
[15]
  outcome: inactive
[16]
  outcome: inactive
[17]
  outcome: inactive
[18]
  outcome: inactive

## OC(CCl)CCl
[1]
  outcome: inactive
[2]
  outcome: inactive
[3]
  outcome: inactive
[4]
  outcome: inactive
[5]
  outcome: inactive
[6]
  outcome: inactive
[7]
  outcome: inactive
[8]
  outcome: inactive
[9]
  outcome: inactive
[10]
  outcome: inactive
[11]
  outcome: inactive
[12]
  outcome: inactive
[20]
  outcome: inactive
[13]
  outcome: inactive
[14]
  outcome: inactive
[15]
  outcome: inactive
[16]
  outcome: inactive
[17]
  outcome: inactive
[18]
  outcome: inactive

## Cn1c(=O)c2[nH]cnc2n(C)c1=O
[1]
  outcome: inactive
[19]
  outcome: inactive
[3]
  outcome: inactive
[4]
  outcome: inactive
[5]
  outcome: inactive
[7]
  outcome: inactive
[8]
  outcome: inactive
[9]
  outcome: inactive
[11]
  outcome: inactive
[12]
  outcome: inactive
[13]
  outcome: inactive
[14]
  outcome: inactive
[15]
  outcome: inactive
[16]
  outcome: inactive
[17]
  outcome: inactive
[18]
  outcome: inactive

## CCCCCCCC/C=C\CCCCCCCC(=O)OC[C@@H](O)[C@H]1OC[C@H](O)[C@H]1O
[1]
  outcome: inactive
[2]
  outcome: inactive
[3]
  outcome: inactive
[4]
  outcome: inactive
[5]
  outcome: inactive
[6]
  outcome: inactive
[7]
  outcome: inactive
[8]
  outcome: inactive
[9]
  outcome: inactive
[11]
  outcome: inactive
[12]
  AC50: 71.7 µM (active)
[13]
  outcome: inactive
[14]
  outcome: inactive
[15]
  outcome: inactive
[16]
  outcome: inactive
[17]
  outcome: inactive
[18]
  outcome: inactive

## OCc1ccccc1
[1]
  outcome: inactive
[2]
  outcome: inactive
[3]
  outcome: inactive
[4]
  outcome: inactive
[5]
  outcome: inactive
[6]
  outcome: inactive
[7]
  outcome: inactive
[8]
  outcome: inactive
[9]
  outcome: inactive
[10]
  outcome: inactive
[11]
  outcome: inactive
[12]
  outcome: inactive
[13]
  outcome: inactive
[14]
  outcome: inactive
[15]
  outcome: inactive
[16]
  outcome: inactive
[17]
  outcome: inactive
[18]
  outcome: inactive

## CCc1cccc(CC)c1N
[1]
  outcome: inactive
[2]
  outcome: inactive
[3]
  outcome: inactive
[4]
  outcome: inactive
[5]
  outcome: inactive
[6]
  outcome: inactive
[7]
  outcome: inactive
[8]
  outcome: inactive
[9]
  outcome: inactive
[10]
  outcome: inactive
[11]
  outcome: inactive
[12]
  AC50: 27.7 µM (active)
[13]
  outcome: inactive
[14]
  outcome: inactive
[15]
  outcome: inactive
[16]
  outcome: inactive
[17]
  outcome: inactive
[18]
  outcome: inactive
